The text below walks through data of PubChem BioAssay.

Inconclusive results are not listed. Active and inactive are the calls of the source.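 How the source made its calls, unless noted: active means inhibition above 54%, about 3 SD of non-fluorescent compounds; inactive means the rest.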

Test [1] can be described thus: yeast TOR pathway RPL19A-GFP modulators, primary screen, cell-based, S. cerevisiae, multiplex flow cytometry (AID 1862; in the data active means percent of DMSO control GFP below about 86%;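 further: lower values mimic rapamycin by blocking the RPL19A rise seen in DMSO cells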). The following applies: S. cerevisiae RPL19A-GFP strain, flow cytometry fluorescence, 3 h; at 10 µM; stronger effect = lower value.
A short description of test [2]: modulators of MEP2-GFP levels in yeast, primary screen, S. cerevisiae, multiplex flow cytometry (AID 1867;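 active means GFP response, as percent of the DMSO control, above the screen-wide mean plus 3 SD, about 139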;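 further: median GFP channel fluorescence of barcode-gated MEP2-GFP cells measured by flow cytometry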). The note with it: S. cerevisiae MEP2-GFP strain, 3 h, at 10 µM, stronger effect = higher value, 100% means same as DMSO wells. A general note: A flow cytometer gives signals particle by particle.
A short description of test [3]: modulators of CIT2-GFP expression in yeast, primary screen, S. cerevisiae, GFP fusion, multiplex flow cytometry (AID 1870;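 active means percent response above a set limit, the screen-wide mean plus 3 SD, cut at about 130% in these data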;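 further: barcoded CIT2-GFP strain pooled with four other GFP strains with rapamycin as positive control; median GFP fluorescence per well over plate mean of DMSO wells so 100% = DMSO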). The following applies: 3 h, at 10 µM, stronger effect = higher value.
Test [4] in a line: modulators of LAP4-GFP expression in yeast, primary screen, S. cerevisiae, multiplex flow cytometry (AID 1873;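 active means GFP signal, as percent of the solvent control, above the screen mean plus 3 SD, about 149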). The note with it: 3 h, at 10 µM, stronger effect = higher value.
The nature of test [5]: modulators of AGP1-GFP expression in yeast TOR pathway, primary screen, cell-based, multiplex flow cytometry, S. cerevisiae (AID 1887;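 active means GFP signal above the screen-wide mean plus 3 SD, that is over about 124.5% of the solvent control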;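 further: AGP1-GFP fusion strain of S. cerevisiae within a five-strain barcoded multiplex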). The following applies: 3 h, at 10 µM, stronger effect = higher value.
Test [6] in a line: inhibitors of CD8+ T cell-vesicle binding, pilot screen, LFA-1/ICAM-1 modulator project, MLPCN validation set, flow cytometry (AID 2523;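 active means response below a set limit, under 55% cells CD8-positive and vesicle-bound, and CD8 cells' 90th-percentile brightness under 279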;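 on vesicle binding response: mean PE anti-B7-1 fluorescence of CD8+ cells relative to row control; 100% = QL9-loaded vesicles with DMSO vehicle in the same plate row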). The note with it: 2C mouse CD8+ T cells, at 7 µM, stronger effect = lower value; double positive events: measured here: CD8+/vesicle+ event percentage.
Test [7] concerns the target Integrin beta-1 (Homo sapiens) + Integrin alpha-4 (Homo sapiens) (UniProt P13612+P05556). In words: inhibition of HUTS-21 binding to VLA-4, pilot screen, VLA-4 allosteric modulator project, U937 cells, HUTS-21 mAb, flow cytometry, validation set (AID 2674;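 active means inhibition above 50%, about 3 SD of the validation set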;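 further: antibody binding induced by the VLA-4 ligand LDV present at three times its Kd; 0% = LDV ligand with antibody and no compound and 100% = antibody without LDV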). The following applies: HUTS-21 LIBS mAb binding, at 6.7 µM, stronger effect = higher value, binding induced by LDV ligand.
The nature of test [8]: superoxide lowering in aged yeast cells, pilot screen, validation compound set (AID 2706;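 active means superoxide response below 65% of plate, a cut near 3 SD across the whole screen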;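 further: yeast exposed to compound for one week at 30 degrees C before staining; 100% = mean of all compound wells on the same plate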). The following applies: S. cerevisiae aging, superoxide DHE fluorescence; at 10 µM; stronger effect = lower value.
For test [9], the target named is Beta-adrenergic receptor kinase 1 (Homo sapiens) (UniProt P25098). Description: GRK2 binders displacing RNA aptamer, biochemical, validation, human GRK2, bead flow cytometry (AID 488806;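 active means aptamer binding inhibition above 30%, about 3 SD of noise from non-fluorescent compounds; inactive means inhibition at or below 30%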). The following applies: bead-bound GRK2, FAM-aptamer displacement, at 10 µM, stronger effect = higher value.
Test [10] addresses Beta-2 adrenergic receptor (Homo sapiens) (UniProt P07550). Description: beta2AR agonists driving receptor internalization, pilot screen, cell-based, FAP fluorogen, flow cytometry, validation set (AID 504459;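 active means percent response above 42, roughly 3 SD of non-fluorescent test compounds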;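 further: agonist-driven loss of surface beta2AR via internalization measured by FAP dye flow cytometry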). The note with it: Am2.2-beta2AR cells, FAP surface receptor flow cytometry; at 10 µM; stronger effect = higher value.
For test [11], the target named is AP-2 complex subunit beta (Homo sapiens) (UniProt P63010). In words: inhibitors of arrestin peptide binding to AP2, pilot screen, biochemical, validation set, GST-AP2 beads, flow cytometry (AID 504541).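 Further: AP2 carries R879A mutation and is captured from E. coli lysate; bead-bound FITC arrestin peptide fluorescence measuring arrestin peptide binding to AP2; 0% = DMSO wells and 100% = excess unlabeled arrestin peptide control.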 The note with it: FITC arrestin peptide, at 10 µM, stronger effect = higher value, AP2 beta2 appendage fragment, R879A mutant.
Test [12] can be described thus: yeast V-ATPase proton transport modulators, S. cerevisiae, pHLuorin, HTS validation (AID 504600; in the data active means response above about 15%;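 further: plate controls were DMSO for no effect and reference compound for full effect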). The following applies: S. cerevisiae pHLuorin cytosolic pH, at 10 µM, stronger effect = higher value.
For test [13], the system named is anti-desmoglein-3 scFv antibody binding to human DSG3. Description: inhibitors of anti-DSG3 scFv binding to DSG3, pilot screen, biochemical, validation compound set, bead-based, flow cytometry (AID 588368;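 active means binding below the plate cutoff, the plate median minus 3 SD, with a reading above zero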;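 further: signal is the median channel fluorescence of bead-bound GFP antibody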). The following applies: Protein G beads, DSG3-Fc, scFv-GFP binding, at 10 µM, stronger effect = lower value.
The nature of test [14]: inhibitors of fungal efflux pumps CDR1, CDR2, MDR1, pilot screen, validation compound set, multiplex, phenotypic (AID 588506;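 active means efflux inhibition above 0.42, the validation set average plus 4 SD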;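 further: Nile Red retained in cells so higher fluorescence means more efflux inhibition; 0 = negative control wells and 1 = enniatin B 25 µM full block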). The note with it: S. cerevisiae pump-expressing triplex, Nile Red efflux flow cytometry; at 10 µM; stronger effect = higher value; the pumps come from Candida albicans.
Test [15] addresses ATP-binding cassette sub-family B member 6 (Homo sapiens) (UniProt Q9NP58). Description: ABCB6 transporter inhibitors, pilot screen, K562-ABCB6 cells, flow cytometry, validation set (AID 588550;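 active means inhibition above the screen-wide mean plus 3 SD, about 51%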;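 further: 0% = DMSO wells and 100% = benzethonium chloride 70 µM positive control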). The note with it: K562-ABCB6 porphyrin accumulation, 1 h, at 10 µM, stronger effect = higher value.
Test [16] is described as follows: promoters of myeloid differentiation in arrested cells, primary screen, cell-based, GFP/MAC1 double positive, flow cytometry, validation set (AID 588685;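 active means differentiation response of at least 50%, scaled between solvent and reference control, from cells with both markers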;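 further: compound exposure lasts four days before antibody staining and flow analysis; 0% = DMSO wells and 100% = 5 µM fulvestrant positive control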). The following applies: ER-HoxA9 marrow cells, stronger effect = higher value, normalized: vehicle 0, fulvestrant 100.

Sequence of Integrin beta-1 (Homo sapiens) + Integrin alpha-4 (Homo sapiens) (P05556 whole entry, looked up): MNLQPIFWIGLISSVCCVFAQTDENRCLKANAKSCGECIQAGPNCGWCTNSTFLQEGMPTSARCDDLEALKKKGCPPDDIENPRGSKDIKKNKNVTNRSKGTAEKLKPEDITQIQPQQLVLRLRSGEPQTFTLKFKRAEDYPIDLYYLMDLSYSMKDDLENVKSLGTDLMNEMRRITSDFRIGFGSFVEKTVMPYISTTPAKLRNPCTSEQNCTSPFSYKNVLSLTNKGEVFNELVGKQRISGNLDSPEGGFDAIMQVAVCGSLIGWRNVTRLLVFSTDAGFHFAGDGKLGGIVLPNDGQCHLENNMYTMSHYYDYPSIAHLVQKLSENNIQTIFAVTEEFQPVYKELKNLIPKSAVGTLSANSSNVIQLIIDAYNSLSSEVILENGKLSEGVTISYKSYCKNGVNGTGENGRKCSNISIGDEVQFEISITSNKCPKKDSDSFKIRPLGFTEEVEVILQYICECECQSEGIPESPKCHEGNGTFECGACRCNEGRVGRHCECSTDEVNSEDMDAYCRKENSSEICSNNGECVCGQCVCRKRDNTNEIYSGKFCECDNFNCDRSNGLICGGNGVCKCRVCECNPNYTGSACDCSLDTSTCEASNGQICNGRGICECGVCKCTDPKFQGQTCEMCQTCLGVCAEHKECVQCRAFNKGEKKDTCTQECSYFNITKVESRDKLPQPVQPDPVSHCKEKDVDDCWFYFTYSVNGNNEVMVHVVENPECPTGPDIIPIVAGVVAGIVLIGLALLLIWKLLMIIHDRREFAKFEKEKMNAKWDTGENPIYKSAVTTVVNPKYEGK
Sequence of Integrin beta-1 (Homo sapiens) + Integrin alpha-4 (Homo sapiens) (P13612 whole entry, looked up): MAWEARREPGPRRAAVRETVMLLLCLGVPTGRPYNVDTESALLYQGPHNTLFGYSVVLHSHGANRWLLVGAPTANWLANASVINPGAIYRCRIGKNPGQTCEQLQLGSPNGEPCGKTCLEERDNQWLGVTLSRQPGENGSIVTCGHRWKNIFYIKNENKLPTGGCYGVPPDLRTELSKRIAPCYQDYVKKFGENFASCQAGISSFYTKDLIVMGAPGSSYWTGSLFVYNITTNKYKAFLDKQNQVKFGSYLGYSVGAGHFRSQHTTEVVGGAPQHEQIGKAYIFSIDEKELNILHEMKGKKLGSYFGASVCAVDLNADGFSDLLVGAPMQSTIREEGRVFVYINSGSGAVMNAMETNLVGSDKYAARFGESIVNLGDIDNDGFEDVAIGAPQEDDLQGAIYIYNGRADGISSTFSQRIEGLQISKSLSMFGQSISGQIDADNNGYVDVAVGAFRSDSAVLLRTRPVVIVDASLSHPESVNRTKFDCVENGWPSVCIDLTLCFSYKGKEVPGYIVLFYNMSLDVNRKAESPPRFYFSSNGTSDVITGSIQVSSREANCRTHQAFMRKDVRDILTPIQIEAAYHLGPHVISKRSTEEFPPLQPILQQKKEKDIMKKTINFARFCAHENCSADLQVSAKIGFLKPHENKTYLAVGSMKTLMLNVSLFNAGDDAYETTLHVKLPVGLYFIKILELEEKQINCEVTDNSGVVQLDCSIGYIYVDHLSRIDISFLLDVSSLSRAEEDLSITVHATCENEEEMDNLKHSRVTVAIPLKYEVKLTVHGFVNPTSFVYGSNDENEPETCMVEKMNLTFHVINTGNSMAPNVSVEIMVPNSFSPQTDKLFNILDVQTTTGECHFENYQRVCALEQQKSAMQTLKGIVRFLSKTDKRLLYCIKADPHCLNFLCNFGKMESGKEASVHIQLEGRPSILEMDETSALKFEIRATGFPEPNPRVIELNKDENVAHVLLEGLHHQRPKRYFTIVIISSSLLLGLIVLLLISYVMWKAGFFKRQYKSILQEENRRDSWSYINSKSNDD
Sequence of ATP-binding cassette sub-family B member 6 (Homo sapiens) (Q9NP58 whole entry, looked up): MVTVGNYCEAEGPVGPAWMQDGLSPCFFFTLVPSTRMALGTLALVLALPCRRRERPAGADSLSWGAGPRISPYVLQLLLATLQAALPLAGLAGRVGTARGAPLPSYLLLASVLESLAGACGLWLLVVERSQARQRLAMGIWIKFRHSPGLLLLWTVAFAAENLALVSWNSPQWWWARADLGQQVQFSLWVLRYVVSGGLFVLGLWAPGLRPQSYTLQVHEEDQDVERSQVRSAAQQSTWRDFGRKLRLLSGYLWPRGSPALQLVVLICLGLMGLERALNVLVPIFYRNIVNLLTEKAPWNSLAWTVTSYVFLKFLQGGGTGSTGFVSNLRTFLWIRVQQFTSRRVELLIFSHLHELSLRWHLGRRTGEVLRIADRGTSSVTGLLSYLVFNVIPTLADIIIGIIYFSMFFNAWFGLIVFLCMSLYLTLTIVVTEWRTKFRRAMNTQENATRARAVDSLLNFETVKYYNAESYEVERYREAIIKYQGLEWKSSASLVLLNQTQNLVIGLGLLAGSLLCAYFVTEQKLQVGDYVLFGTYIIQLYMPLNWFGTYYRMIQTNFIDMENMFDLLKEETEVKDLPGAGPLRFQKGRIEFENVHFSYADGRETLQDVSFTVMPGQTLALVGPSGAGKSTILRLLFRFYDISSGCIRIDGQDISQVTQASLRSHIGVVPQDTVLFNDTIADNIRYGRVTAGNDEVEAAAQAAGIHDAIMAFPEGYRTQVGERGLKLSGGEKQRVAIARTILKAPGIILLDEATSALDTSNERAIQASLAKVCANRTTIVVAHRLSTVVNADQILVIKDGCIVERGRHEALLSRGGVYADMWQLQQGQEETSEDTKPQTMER
Sequence of Beta-2 adrenergic receptor (Homo sapiens) (P07550 whole entry, looked up): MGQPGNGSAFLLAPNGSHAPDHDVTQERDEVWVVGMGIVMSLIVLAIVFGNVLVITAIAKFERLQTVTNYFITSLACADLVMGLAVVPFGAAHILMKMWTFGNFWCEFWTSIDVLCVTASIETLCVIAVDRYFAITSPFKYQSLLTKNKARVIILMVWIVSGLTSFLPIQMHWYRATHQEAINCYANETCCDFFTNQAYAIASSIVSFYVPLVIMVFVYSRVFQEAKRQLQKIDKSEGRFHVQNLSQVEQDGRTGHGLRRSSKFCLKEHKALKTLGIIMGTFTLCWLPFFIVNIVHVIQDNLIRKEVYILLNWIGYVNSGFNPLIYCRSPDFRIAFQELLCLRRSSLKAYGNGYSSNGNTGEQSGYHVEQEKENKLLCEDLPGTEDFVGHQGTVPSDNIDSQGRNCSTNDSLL
Sequence of Beta-adrenergic receptor kinase 1 (Homo sapiens) (P25098 whole entry, looked up): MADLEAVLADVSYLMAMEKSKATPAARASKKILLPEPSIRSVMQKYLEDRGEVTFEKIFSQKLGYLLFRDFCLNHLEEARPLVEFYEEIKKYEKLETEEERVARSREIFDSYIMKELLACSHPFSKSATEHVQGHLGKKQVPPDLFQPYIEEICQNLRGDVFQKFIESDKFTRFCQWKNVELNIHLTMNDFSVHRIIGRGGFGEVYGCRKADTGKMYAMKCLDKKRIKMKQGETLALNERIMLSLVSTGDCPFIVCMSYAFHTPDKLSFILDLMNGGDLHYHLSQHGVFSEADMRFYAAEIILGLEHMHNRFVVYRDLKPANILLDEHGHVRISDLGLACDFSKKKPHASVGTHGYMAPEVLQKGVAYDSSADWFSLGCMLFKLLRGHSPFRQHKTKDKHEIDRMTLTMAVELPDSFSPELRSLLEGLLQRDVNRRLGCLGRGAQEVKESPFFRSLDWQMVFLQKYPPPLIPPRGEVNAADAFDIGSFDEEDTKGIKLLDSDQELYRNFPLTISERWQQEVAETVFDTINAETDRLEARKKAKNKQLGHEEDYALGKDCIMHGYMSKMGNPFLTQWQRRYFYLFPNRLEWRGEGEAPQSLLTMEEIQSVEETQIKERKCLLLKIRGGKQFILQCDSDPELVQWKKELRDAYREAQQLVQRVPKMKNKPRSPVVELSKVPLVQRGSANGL
Sequence of AP-2 complex subunit beta (Homo sapiens) (P63010 whole entry, looked up, the tested form may be a part, one chain of several): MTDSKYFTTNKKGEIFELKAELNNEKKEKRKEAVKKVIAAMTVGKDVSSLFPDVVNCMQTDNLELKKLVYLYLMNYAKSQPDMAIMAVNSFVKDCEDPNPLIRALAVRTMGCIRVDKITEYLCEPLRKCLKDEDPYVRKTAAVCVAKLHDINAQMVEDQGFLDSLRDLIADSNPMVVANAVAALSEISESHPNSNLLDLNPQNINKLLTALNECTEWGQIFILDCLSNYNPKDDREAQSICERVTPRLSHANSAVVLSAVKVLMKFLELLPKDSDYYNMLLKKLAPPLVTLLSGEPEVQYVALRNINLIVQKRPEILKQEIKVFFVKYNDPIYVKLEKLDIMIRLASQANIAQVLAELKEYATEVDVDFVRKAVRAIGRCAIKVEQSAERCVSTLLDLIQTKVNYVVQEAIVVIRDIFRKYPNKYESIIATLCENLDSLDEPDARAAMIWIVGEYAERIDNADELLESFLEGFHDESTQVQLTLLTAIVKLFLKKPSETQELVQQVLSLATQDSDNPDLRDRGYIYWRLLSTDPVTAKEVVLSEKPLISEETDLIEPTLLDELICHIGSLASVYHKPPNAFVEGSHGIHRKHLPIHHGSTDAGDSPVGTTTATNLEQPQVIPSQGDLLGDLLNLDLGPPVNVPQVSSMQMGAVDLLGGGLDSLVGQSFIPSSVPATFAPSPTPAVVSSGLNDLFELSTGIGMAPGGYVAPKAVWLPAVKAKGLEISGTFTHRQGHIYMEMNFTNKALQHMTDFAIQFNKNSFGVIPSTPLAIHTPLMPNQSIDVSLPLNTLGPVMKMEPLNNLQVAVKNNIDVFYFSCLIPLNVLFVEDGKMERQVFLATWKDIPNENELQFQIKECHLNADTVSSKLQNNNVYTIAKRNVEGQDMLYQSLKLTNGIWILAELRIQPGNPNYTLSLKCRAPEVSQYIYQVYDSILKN

As for `CC1(C)Cc2ccccc2-c2n[nH]c(=S)n21`, the percent of DMSO control GFP in test [1] is 99.1% (inactive). The GFP response vs DMSO in [2] and in test [4] was 102% (inactive) each time. The percent response of DMSO control in test [3] was 101% (inactive). Besides, the GFP response, % of DMSO in test [5] is 104% (inactive). The double positive events in test [6] is 61.1%. The vesicle binding response in test [6] was 203% (inactive). In addition, the values for the inhibition in [7], in [11] and in [15] were 9.63% (inactive), 56.7% (active) and 11% (inactive), respectively. In addition, the superoxide response (% of plate) in test [8] is 92.5% (inactive). Further, the aptamer binding inhibition in test [9] is 2% (inactive). The response in test [10] and in test [12] was -1.77% (inactive) throughout. Further, the binding (% of control) in [13] is 97.2% (inactive). Moreover, in test [14], the efflux inhibition (fraction of control) is 0.19 (inactive). Besides, the differentiation response in test [16] was -14.8% (inactive).

For the compound `Cc1ccc(C(=O)Nc2ccc(O)cc2C(=O)O)cc1C`, the percent of DMSO control GFP in test [1] is 105% (inactive). Also, the figures for the GFP response vs DMSO in test [2] and in test [4] were 99.6% (inactive) and 75.2% (inactive), respectively. The percent response of DMSO control in [3] was 102% (inactive). Moreover, the GFP response, % of DMSO in test [5] is 86.8% (inactive). The double positive events in test [6] was 58.8%. The vesicle binding response in [6] was 274% (inactive). Further, the inhibition in [7] was 9.13% (inactive); in test [11] it was -1.05% (inactive); in [15], -4% (inactive). In addition, in test [8], the superoxide response (% of plate) is 103% (inactive). In test [9], the aptamer binding inhibition was 3% (inactive). Also, the response in test [10] is 51.5% (active); in test [12] it was 1.04% (inactive). In test [13], the binding (% of control) was 106% (inactive). For the same compound, the efflux inhibition (fraction of control) in test [14] was 0.05 (inactive). Also, the differentiation response in [16] was 5.6% (inactive).

For `O=C(CN1C(=O)c2ccccc2C1=O)Nc1cccc([N+](=O)[O-])c1`, in test [1], the percent of DMSO control GFP is 103% (inactive). Besides, the GFP response vs DMSO in [2] was 98.7% (inactive); in test [4], 100% (inactive). Also, the percent response of DMSO control in [3] is 109% (inactive). In addition, the GFP response, % of DMSO in test [5] is 106% (inactive). In test [6], this compound gave a double positive events of 61.2%. Besides, in [6], the vesicle binding response was 130% (inactive). The results for the inhibition in test [7], in test [11] and in [15] were -18.5% (inactive), 35% (inactive) and 7% (inactive), respectively. The superoxide response (% of plate) in [8] is 94.2% (inactive). The aptamer binding inhibition in test [9] is -3% (inactive). Further, the response is -3.16% (inactive) in [10] and -0.16% (inactive) in [12]. In addition, the binding (% of control) in test [13] is 101% (inactive). In addition, the efflux inhibition (fraction of control) in test [14] is 0.005 (inactive). In addition, in [16], the differentiation response was -10.4% (inactive).

As to `COc1ccc(CCNc2ncnc3c2[nH]c2cc(OC)c(OC)cc23)cc1OC`, the percent of DMSO control GFP in [1] is 97.2% (inactive). The GFP response vs DMSO in [2] was 126% (inactive); in test [4], 82.5% (inactive). Besides, in test [3], the percent response of DMSO control is 111% (inactive). Also, in [5], the GFP response, % of DMSO is 98.7% (inactive). For the same compound, the double positive events in test [6] is 64%. In addition, the vesicle binding response in [6] was 178% (inactive). Moreover, the inhibition in test [7] was 0.64% (inactive); in test [11], -1.78% (inactive); in [15], 10% (inactive). The superoxide response (% of plate) in test [8] was 97.5% (inactive). Moreover, the aptamer binding inhibition in test [9] is 2% (inactive). Besides, the response in test [10] was 19.8% (inactive); in test [12], 3.11% (inactive). Besides, the binding (% of control) in test [13] is 101% (inactive). Further, the efflux inhibition (fraction of control) in test [14] is -0.06 (inactive). In [16], the differentiation response was -0.82% (inactive).

For `O=C(O)/C=C/c1cccc(OCc2ccccc2)c1`, in [1], the percent of DMSO control GFP was 93.8% (inactive). For the same compound, the GFP response vs DMSO in [2] was 105% (inactive); in test [4], 123% (inactive). The percent response of DMSO control in [3] is 93.4% (inactive). Besides, in [5], the GFP response, % of DMSO was 82.2% (inactive). For the same compound, the double positive events in test [6] worked out at 58.1%. Further, in test [6], the vesicle binding response was 131% (inactive). In addition, the inhibition in test [7] was 5.61% (inactive); in [11] it was 13.5% (inactive); in test [15], 8% (inactive). The superoxide response (% of plate) in test [8] was 104% (inactive). Besides, the aptamer binding inhibition in test [9] was 3% (inactive). Also, the response in test [10] is 4.34% (inactive); in test [12], -4.03% (inactive). In addition, the binding (% of control) in [13] is 94.3% (inactive). Moreover, the efflux inhibition (fraction of control) in test [14] is -0.24 (inactive). Further, the differentiation response in test [16] was -8.96% (inactive).

On to `O=C1c2ccccc2C2(c3ccccc3)NCCN12` (centres undefined), for which the percent of DMSO control GFP in test [1] was 101% (inactive). Moreover, the GFP response vs DMSO in [2] is 102% (inactive); in [4], 95.9% (inactive). The percent response of DMSO control in [3] was 109% (inactive). In addition, the GFP response, % of DMSO in test [5] is 99.8% (inactive). Also, the double positive events in test [6] amounted to 59.5%. Also, the vesicle binding response in [6] was 122% (inactive). The inhibition is -14.5% (inactive) in test [7], 6.52% (inactive) in test [11] and 3% (inactive) in [15]. For the same compound, the superoxide response (% of plate) in [8] is 92.9% (inactive). Further, the aptamer binding inhibition in test [9] was 0% (inactive). Moreover, the values for the response in test [10] and in [12] were -0.82% (inactive) and 11.8% (inactive), respectively. In [13], the binding (% of control) was 104% (inactive). Besides, in test [14], the efflux inhibition (fraction of control) was -0.19 (inactive). In [16], the differentiation response was -14.8% (inactive).

Take `CCn1c(C)cc2c(c1=O)C(c1ccccc1)C(C(=O)OC)=C(N)O2` (centres undefined): the percent of DMSO control GFP in test [1] was 102% (inactive). The GFP response vs DMSO in test [2] was 105% (inactive); in [4], 108% (inactive). Besides, the percent response of DMSO control in test [3] is 98.3% (inactive). The GFP response, % of DMSO in test [5] was 111% (inactive). The compound also came in with a double positive events in test [6] of 58.8%. For the same compound, the vesicle binding response in test [6] is 167% (inactive). In addition, the inhibition in test [7] is 18.5% (inactive); in [11], 1.11% (inactive); in [15] it was 7% (inactive). For the same compound, the superoxide response (% of plate) in [8] is 108% (inactive). Moreover, the aptamer binding inhibition in [9] is 4% (inactive). Besides, the response in test [10] is -32.4% (inactive); in [12], -16.3% (inactive). In addition, in [13], the binding (% of control) is 102% (inactive). In test [14], the efflux inhibition (fraction of control) was 0.04 (inactive). Besides, the differentiation response in test [16] is 4.86% (inactive).

The inhibition is the drop in the measured response relative to a control, in per cent.
